High-throughput results (PubChem)
Most compounds without a hit are left out; they make up all but 2.4% or so of the library.
Pol iota inh: DNA polymerase iota (human) inhibition. Q9UNA4. Potency, µM (highest dose often 115 µM), for the others: top-dose activity, negative = inhibition, hits mostly inhibitors. Pol iota fluorescent replication assay, 10 min. AID 588590. 390,000 compounds, 1% hits; further: potency means the concentration at half of the fitted maximal effect
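Pol iota at 10 nM preincubated 15 min with compounds at room temperature; reaction started with fluorescent substrate, 50 nM final. Fluorescence read kinetically at 0 and 10 min; buffer-only wells as negative control.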
Pol kappa inh-1: inhibitors of human DNA polymerase kappa. purified Pol kappa, fluorescent DNA synthesis assay, 10 min. Potency, µM (doses to about 107 µM), inactives show at the highest dose activity, negative = inhibition, usual class: inhibitors. Q9UBT6. 400,000 compounds, 0.53% hits; further: potency means the concentration at half of the fitted maximal effect; on the % scale 0 is the no-effect control and ±100 the full control effect
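50 nM final substrate added after 15 min RT preincubation of 10 nM Pol kappa with compound; fluorescence read at 0 and 10 min.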
Pol eta inh-1: DNA polymerase eta (human) inhibition; Q9Y253; recombinant Pol eta, fluorescent DNA replication assay; Potency, µM (doses to about 114 µM), inactives show at the top dose activity change, negative = inhibition, actives largely listed as inhibitors; 390,000 compounds, 1.2% hits; AID 588591; further: potency means the concentration at half of the fitted maximal effect; on the % scale 0 is the no-effect control and ±100 the full control effect
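Pol eta (10 nM) was preincubated with compounds for 15 min at room temperature, after which fluorescent replication substrate (50 nM final) was added to start the reaction. Fluorescence was read kinetically at 0 and 10 min.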
GLS inh: inhibitors of human glutaminase (GLS); O94925; GLS enzymatic activity, qHTS titration; Potency, µM (titrated, usually from 45.5 µM), for inactives: at the top dose activity change, negative = inhibition, actives largely listed as inhibitors; 410,000 compounds, 0.21% hits; AID 624170; further: potency means the concentration at half of the fitted maximal effect; on the % scale 0 is the no-effect control and ±100 the full control effect
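Human kidney-isoform GLS in 45 mM KH2PO4 pH 8.2, 0.02% Tween-20, with compound, started with 1mM L-Glutamine (added stock). Glutamate oxidase/HRP/Amplex red coupled fluorescence read at start and after 30 min at RT.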
Pol beta inh: DNA polymerase beta (human) inhibition. P06746. Pol beta primer extension/strand displacement, fluorescence kinetic. Potency, µM (series often up to 114 µM), for the others: at the highest dose activity change, negative = inhibition, hits mostly inhibitors. 340,000 compounds, 1.3% hits. AID 485314; further: potency means the concentration at half of the fitted maximal effect; on the % scale 0 is the no-effect control and ±100 the full control effect
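Enzyme-only controls used 10 nM Pol beta; buffer lacking enzyme served as negative control. Compound preincubated 15 min, then 50 nM substrate added; 0 and 10 min reads at room temperature.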
KAT2A inh: inhibitors of human GCN5L2 histone acetyltransferase | GCN5L2 HAT assay, ThioGlo1 CoA-SH fluorescence | Potency, µM (titrated, usually from 58.9 µM), inactives show at the top dose activity change, negative = inhibition, hits mostly inhibitors | 390,000 compounds, 0.21% hits | AID 504327; further: potency means the concentration at half of the fitted maximal effect; on the % scale 0 is the no-effect control and ±100 the full control effect
Target sequence (Q92830 whole entry, looked up): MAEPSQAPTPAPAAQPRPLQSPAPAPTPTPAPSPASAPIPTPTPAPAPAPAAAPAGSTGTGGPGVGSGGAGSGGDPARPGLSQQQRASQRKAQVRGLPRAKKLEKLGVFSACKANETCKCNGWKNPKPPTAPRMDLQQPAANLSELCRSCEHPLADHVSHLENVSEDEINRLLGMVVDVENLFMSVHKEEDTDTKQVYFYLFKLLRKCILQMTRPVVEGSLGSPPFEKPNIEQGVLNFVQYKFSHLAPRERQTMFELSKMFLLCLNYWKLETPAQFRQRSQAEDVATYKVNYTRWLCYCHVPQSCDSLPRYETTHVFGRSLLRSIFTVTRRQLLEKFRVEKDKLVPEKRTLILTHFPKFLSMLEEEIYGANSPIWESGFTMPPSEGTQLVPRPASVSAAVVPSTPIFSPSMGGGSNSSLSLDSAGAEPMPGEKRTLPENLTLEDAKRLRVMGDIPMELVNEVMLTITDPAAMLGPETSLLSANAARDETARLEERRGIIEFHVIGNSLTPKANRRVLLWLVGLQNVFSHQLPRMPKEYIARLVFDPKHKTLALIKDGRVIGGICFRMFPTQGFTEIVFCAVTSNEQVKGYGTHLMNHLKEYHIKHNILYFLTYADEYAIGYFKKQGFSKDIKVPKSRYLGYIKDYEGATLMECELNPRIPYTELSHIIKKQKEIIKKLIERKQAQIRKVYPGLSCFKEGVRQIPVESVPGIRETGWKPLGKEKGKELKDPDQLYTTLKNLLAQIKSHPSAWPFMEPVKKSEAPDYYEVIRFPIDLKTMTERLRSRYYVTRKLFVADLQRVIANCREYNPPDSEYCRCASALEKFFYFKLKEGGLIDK
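GCN5L2 (20nM final) in 50mM HEPES, 0.1mM EDTA pH 7.5, 0.01% Tween-20 was preincubated 15 min at room temperature with compound, then given ThioGlo1 (50uM), H3(1-25) peptide (75uM) and acetyl-CoA (70uM); CoA-thiol fluorescence (Ex340/Em540) was read at 0 and 20 min.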
GALK inh confirm: galactokinase (human) inhibition, confirmation; shares compounds with Pol eta inh-1; purified GALK, Kinase-Glo ATP depletion luminescence; Potency, µM (doses to about 115 µM), without a hit: at the top dose activity, negative = inhibition, hits mostly inhibitors; 150 compounds, 70% hits; AID 2015
Redox cycling: counter-screen for GALK inhibitors: redox cycling H2O2 generation; Potency, µM (top dose mostly 115 µM), without a hit: at the highest dose activity change, negative = H2O2 signal, most hits filed as inhibitors; shares compounds with Pol eta inh-1; AID 2035; Phenol red-HRP H2O2 redox cycling, absorbance 600 nm; 150 compounds, 40% hits
HEK293 viability: counter-screen for GALK inhibitors: HEK293 cell cytotoxicity. 170 compounds, 10% hits. HEK-293 viability, ATP luminescence (CellTiter-Glo), 24/48 h. shares compounds with Pol eta inh-1. Potency, µM (doses to about 46.1 µM), without a hit: at the top dose activity change, negative = cytotoxicity, hits mostly inhibitors; further: potency means the concentration at half of the fitted maximal effect; on the % scale 0 is the no-effect control and ±100 the full control effect
Pol kappa inh-2: confirmation of human DNA polymerase kappa inhibitors; shares compounds with Pol eta inh-1; purified Pol-kappa, fluorescent strand-displacement substrate; Potency, µM, hits mostly inhibitors; 920 compounds, 76% hits; AID 720501; further: potency means the concentration at half of the fitted maximal effect
Pol eta inh-2: confirmation of human DNA polymerase eta inhibitors; Potency, µM, actives largely listed as inhibitors; 2,600 compounds, 64% hits; AID 720502; Pol eta primer extension, TAMRA/BHQ fluorescence, 10 min; shares compounds with Pol eta inh-1; further: potency means the concentration at half of the fitted maximal effect
The depositor's hits bear a star; u = inconclusive; x = no result shown; [ ] = dose if it differs, or a comment. The call rests on the fitted dose curve; in most records, active means well fitted curve in the direction sought with a large enough effect; inconclusive means small, poorly fitted or top-dose-only effect, or another doubt; inactive means no such curve, though single readings can be large; an effect the other way counts as inactive or inconclusive.

SMILES | Pol iota inh | Pol kappa inh-1 | Pol eta inh-1 | GLS inh | Pol beta inh | KAT2A inh | Pol eta inh-2 | others
CCNc1nc(NCC)n2c(SCC(=O)Nc3ccc(F)cc3)nnc2n1 | 20µM* | u | 14µM* | 94% | x | -5% | 67* | Pol kappa inh-2=60*
Cc1c(OC(C)C(=O)NC(Cc2c[nH]c3ccc(O)cc23)C(=O)O)ccc2c1oc(=O)c1ccccc12 (stereo not given) | 45µM* | u | 20µM* | u | 2.5µM* | -19% | u
O=C(COC(=O)c1ccc([N+](=O)[O-])s1)NCc1ccc(F)cc1 | u | -27% | 79µM* | -6% | u | -3% | u
Nc1ccccc1C(=O)/C=C/c1ccc2c(c1)OCO2 | -3% | 8% | -20% | 24% | 3% | -13% | x
COc1cc(/C=C2/C(=N)N3C(=NC2=O)SN=C3S(=O)(=O)C(C)C)ccc1OS(=O)(=O)c1ccccc1 | x | x | x | x | u | u | x | GALK inh confirm=u;Redox cycling=3%;HEK293 viability=0%
Cc1ccc(/C=c2\sc3nc(-c4cccnc4)nn3c2=O)cc1 | u | -21% | 10µM* | -13% | u | -8% | u
O=S(=O)(O)c1cccc(N=Nc2c(O)ccc3ccccc23)c1 | 11% | -11% | u | 21% | u | 2% | x
O=c1cc(-c2ccc([N+](=O)[O-])cc2)nc2cc(-c3ccc(F)cc3)[nH]n12 | u | -16% | 20µM* | 16% | -1% | -12% | 67*
COC(=O)Cn1c(CCS(=O)(=O)c2ccc(C)c(C)c2)nc2ccccc21 | 24% | -12% | -1% | -3% | 1% | -1% | x
COC(=O)CCC(=O)OC1(C)C(=O)C2=CN(CCCCO)C(c3ccc(OC)cc3)=CC2=C(Br)C1=O (stereo not given) | x | x | x | x | -13% | -3% | x
C[C@]12C=CC(=O)C=C1[C@@H](F)C[C@@H]1[C@@H]2[C@@H](O)C[C@@]2(C)[C@H]1CC[C@]2(O)C(=O)CO | x | x | x | -6% | x | x | x
COC(=O)c1ccc(NC(=O)CSc2nc(=O)n(Cc3ccco3)c3c2CCC3)cc1 | -3% | -15%[60.1 µM] | -8% | 1% | -1% | 0% | x
CC(=O)c1sc2nc(CSc3nncn3C)[nH]c(=O)c2c1C | u | -19% | -7% | 4% | -27% | -15% | x
Nc1cc(N)nc(SCCN2CCCCC2)n1 | 5% | -17% | 12% | 15% | -1% | 0% | x
CCOC(=O)c1c(C)[nH]c(C)c1S(=O)(=O)N1CCCC(C(=O)NCc2cccc(OC)c2)C1 (stereo not given) | 26% | 4% | -17% | 1% | -2% | 2% | x
O=C(O)C1C2C=CC(C2)C1C(=O)NCc1cccs1 (stereo not given) | 47% | 0% | -13% | 0% | u | 0% | x
Cc1ccc(C)c(N2CCN(C(=O)c3cc(C)nc4c3c(C)nn4-c3cccc(F)c3)CC2)c1 | 6% | -2% | -24% | 0% | 9% | -12% | x
Oc1ccc(NCc2ccc(OCc3ccccc3Cl)cc2)cc1 | 18µM* | u | 0% | -23% | -7% | -4% | u
CC(C)NC(=O)NC(=O)COC(=O)c1c2c(nc3ccccc13)CCC2 | -28% | -15% | u | 50% | u | -5% | x
Cc1ccc(NC(=O)C2CCN(S(=O)(=O)c3ccc4c(c3)NC(=O)C(C)S4)CC2)cc1C (stereo not given) | 9% | -5% | -19% | 3% | 87% | -12% | x
NC(C(=O)O)[C@H](O)C(=O)O (stereo not given in full) | x | 5%[19.4 µM] | x | x | x | -2% | x
O=C(O)c1cccc(COc2ccc3c(c2)CCC3)c1 | u | u | 40µM* | 14% | 22µM* | -5% | 48*
C=CCn1c(SCC(=O)c2cccs2)nc2sc(C)c(C)c2c1=O | -2% | -10% | 13% | -2% | u | -3% | x
Cc1ccc2c(CC(=O)OCC(=O)N(CC(C)C)c3c(N)n(Cc4ccccc4)c(=O)[nH]c3=O)coc2c1 | 25µM* | u | 20µM* | -12% | x | -9% | 38*
Cc1ccccc1NC(=O)C1CCN(S(=O)(=O)c2ccccc2)CC1 | 30% | -5%[60.1 µM] | -17% | 8% | -1% | -1% | x
CC(=O)Nc1ccc2c(O)cc(S(=O)(=O)O)cc2c1 | 20µM* | u | 32µM* | 10µM* | x | x | u | Pol kappa inh-2=u
O=C(Nc1nnc(S(=O)(=O)N2CCCc3ccccc32)s1)c1ccccc1Br | 12% | -1% | 79µM* | 13% | -20% | -4% | u | Pol kappa inh-2=u
Cc1cc(C)cc(-n2nnc(-c3nsc(NC(=O)c4ccccc4Cl)n3)c2C)c1 | u | -11% | u | -7% | 7.9µM* | -19% | x | Pol kappa inh-2=u
O=C(O)c1cc(Cl)ccc1-c1ccc(/C=C/c2cc(C(F)(F)F)[nH]c(=O)n2)o1 | u | u | 50µM* | 13% | -30% | 0% | 38*
O=c1[nH]c(/C=C/c2ccc3c(c2)OCO3)c([N+](=O)[O-])c(=O)[nH]1 | x | x | x | x | 73% | 0% | x
